Here are results for 65 molecules from PubChem BioAssay AID540313 (Sanford-Burnham Center for Chemical Genomics, 2011).

SMILES strings stand for the structures. Where “and” joins values, the source holds several entries; their conditions need not be identical. Identical values can stand only once. Hit rate of the full screen: of about 2,500 compounds, fewer than 10 were called active. A selection follows. A number with no mark means an inactive call.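 Rule for the calls: active = inhibition of at least 30% at 20 µM; inactive = the rest.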

The test in a line: colorimetric readout interference by compounds, confirmation, artefact control for Scp-1 inhibitor project, biochemical, single concentration (AID 540313).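 Note: compounds added after enzyme reaction finished so only phosphate colour detection is probed; plate controls were DMSO wells with completed Scp-1 reaction for no effect and substrate wells lacking enzyme for full effect.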 The conditions noted are these: Colorimetric interference counterscreen, malachite green absorbance 630 nm; at 20 µM; hits give high values. (Counterscreens check selectivity or assay interference.)
For `Cn1c(N)c(C(=O)COC(=O)c2ccc3ccccc3c2)c(=O)n(C)c1=O`, the apparent inhibition (interference) is -13.1%.
Consider `N/C(=N\OC(=O)N1c2ccccc2Sc2ccccc21)c1ccc(Br)cc1`, for which the apparent inhibition (interference) is -18.1%.
With `O=[N+]([O-])c1cc(S(=O)(=O)Nc2cccc(Cl)c2)ccc1N=Nc1c(O)[nH]c2ccccc12`, the apparent inhibition (interference) is -15.6%.
Take `CCOC(=O)C1CCCN(C(=O)CN(c2ccc(OC)cc2)S(=O)(=O)c2c(C)noc2C)C1` (stereo not given): the apparent inhibition (interference) was -13.4%.
With `C[n+]1ccc(C(=O)NCc2ccccc2)cc1`, the apparent inhibition (interference) was -18.9%.
As to `CCOC(=O)C1=C(C)c2ccccc2OC1(C)C(=O)OCC` (stereo not given), the apparent inhibition (interference) was -21.7%.
For the molecule `O=C(CNC(=O)C(c1ccccc1)c1ccccc1)N/N=C\c1ccc2c(c1)OCO2`, the apparent inhibition (interference) is -8.18%.
In the case of `CCC(=O)Nc1ccccc1N1CCN(S(C)(=O)=O)CC1` it was -13.4%; in that of `C=Cc1ccc(C(=O)N2CCCC(CCC(=O)N3CCN(c4ccccn4)CC3)C2)cc1` (stereo not given), -12.3%.
Consider `CCc1ccc(NC(=O)CS(=O)CC(=O)NCCCc2ccccc2)cc1` (stereo not given), for which the apparent inhibition (interference) was -6.8%.
In the case of `O=C(CCS(=O)(=O)c1ccc(Br)cc1)NCCc1ccc(Cl)cc1`, the apparent inhibition (interference) is -10.1%.
Turning to `Cc1ccc(NC(=O)COc2ccc(/C=N\NC(=O)c3cccnc3)cc2)cc1C`, the apparent inhibition (interference) was -15.6%.
Regarding `O=C(CCNC(=O)c1ccccc1)NN=Cc1ccc(Br)o1`, the apparent inhibition (interference) was -15.3%.
Under `O=C(NN1C(=O)C2C3C=CC(O3)C2C1=O)c1ccccc1` (stereo not given) stands -7.63%.
Under `COc1ccc(Cc2nnc(NC(=O)Cc3cccs3)s2)cc1` stands -7.35%; under `CCCCSc1nnc(-c2ccc(C)cc2)o1`, -17.8%; under `CSc1ccc(/C=N/NC(=O)c2cccc(Cl)c2)cc1`, -14.2%.
On to `Cc1oc2c(C)c3oc(=O)c(CC(=O)N[C@@H](CC(C)C)C(=O)N[C@@H](Cc4ccccc4)C(=O)O)c(C)c3cc2c1C`, for which the apparent inhibition (interference) is -9.01%.
Turning to `O=C(c1cc2c(s1)CCC2)N1CCN(c2ccccc2)CC1`, the apparent inhibition (interference) was -15.9%.
On to `COc1ccc(S(=O)(=O)c2c[nH]c(=S)[nH]c2=O)cc1Cl`, for which the apparent inhibition (interference) was -5.98%.
Under `COCCCn1c(Cc2csc(Nc3cccc(Cl)c3)n2)nnc1SCC(=O)OC1CCCCC1` stands -7.61%; under `C=CC1C(OC2OC(CO)C(O)C(O)C2O)OC=C(C(=O)OC)C1CC1CC(=O)CC(CC(=O)CCc2ccc(O)cc2)O1` (stereo not given), -16.9%.
Turning to `COC(=O)c1ccc(-c2c(-c3ccccc3)ncc3cc(OC)c(OC)cc23)cc1`, the apparent inhibition (interference) was -3.78%.
Regarding `CCOc1ccc2nc(N(CCCN(C)C)C(=O)c3ccc(C(=O)c4ccccc4)cc3)sc2c1`, the apparent inhibition (interference) is -0.21%.
With `COc1cc(/C=C/C2=CC(C)(C)NC(=S)N2)cc(OC)c1OC`, the apparent inhibition (interference) is -12%.
With `COC(=O)CNC(=O)C(CCSC)NC(C)=O` (stereo not given), the apparent inhibition (interference) was -13.1%.
For the molecule `COc1cc(SC)ccc1C(=O)NNC(=O)C1COc2ccccc2O1` (stereo not given), the apparent inhibition (interference) was -1.3%.
In the case of `COC(=O)C[n+]1cccc2ccccc21` it was -9.28%.
Turning to `CC1=NN(C(=O)CCc2ccccc2O)C(O)(C(F)(F)F)C1` (stereo not given), the apparent inhibition (interference) was -14%.
For the molecule `Cc1c(Cl)cnc(NC(=O)COC(=O)c2ccc(S(=O)(=O)NCc3ccco3)cc2)c1Cl`, the apparent inhibition (interference) was -10.4%.
For `O=C(COc1ccc(-n2cnnn2)cc1)Nc1ccccc1Cl`, the apparent inhibition (interference) was -15.1%.
In the case of `COc1ccc(N2CCN(C(=O)CSc3nc4cc(OC)c(OC)cc4cc3C#N)CC2)cc1` it was -7.08%; in that of `O=C(N/N=C/c1ccco1)c1ccc(C(=O)N/N=C/c2ccco2)o1`, -14.2%.
For `C[N+](C)(C)CCNC(=O)c1cc[n+](Cc2ccccc2)c(/C=N/O)c1`, the apparent inhibition (interference) was -12%.
Turning to `Cc1cc(C(=O)OCC(=O)NCc2ccco2)c(C)n1-c1ccccc1`, the apparent inhibition (interference) was -9.53%.
Regarding `COc1cc(Cl)cc(C2NC(=O)NC(C)=C2C(=O)NCc2ccccc2)c1O` (stereo not given), the apparent inhibition (interference) was -16.4% and -17.8%.
In the case of `O=C(COC(=O)c1cnc(Cl)c(Cl)c1)NCc1ccco1` it was -17.8%; in that of `O=C(COC(=O)c1ccccc1O)NCc1ccco1`, -13.4%.
In the case of `COc1cccc(CC(=O)OCC(=O)NCc2ccc3c(c2)OCO3)c1`, the apparent inhibition (interference) is -8.18%.
Regarding `CC(C)CCOc1ccc(C(=O)C[N+]2(C)CCOCC2)cc1`, the apparent inhibition (interference) is -0.2%.
Take `CO/N=C(\C(=O)N[C@@H]1C(=O)N2C(C(=O)O)=C(COC(C)=O)CS[C@H]12)c1csc(N)n1` (stereo in doubt): the apparent inhibition (interference) is -15.6%.
In the case of `O=c1[nH]n(-c2ccc([N+](=O)[O-])cc2)c(=O)c2ccccc12` it was -12.9%; in that of `CCCCCN1CC(O)=C(c2nc(-c3ccc(Cl)cc3)cs2)C1=N`, -5.98%.
As to `CC(=O)Nc1ccccc1Sc1ccc2c3c(cccc13)C(=O)N(c1ccc(C)cc1)C2=O`, the apparent inhibition (interference) was -10.1%.
Under `Cc1ccc(C2(C)NC(=O)N(CC(=O)Nc3ccccc3C(=O)N3CCCCC3)C2=O)cc1` (stereo not given) stands -11.4%.
Regarding `O=C1CCC(CCC(=O)N2CCCC(C(=O)c3ccc(Cl)cc3)C2)=NN1` (stereo not given), the apparent inhibition (interference) is -3.23%.
Under `Cc1ccc(NC(=O)COC(=O)C2C3CC4OC(=O)C2C4C3)cc1Cl` (stereo not given) stands -4.6%; under `CC(C)c1ccc(NC(=S)NNc2ccc(Cl)c(C(=O)O)c2)cc1`, -8.44%.
With `COc1ccc(Cl)cc1NC(=O)CCS(=O)(=O)c1ccc(Br)cc1`, the apparent inhibition (interference) was -18.6%.
Under `CS(=O)(=O)C1=NN2C(=N)/C(=C\c3ccc(OCCOc4ccccc4)cc3)C(=O)N=C2S1` stands -4.6%.
Regarding `CC[n+]1c(C)n(-c2ccccc2)c2ccc(NC(C)=O)cc21`, the apparent inhibition (interference) is -13.9%.
Under `Cc1ccc(NC(=O)c2cc(-c3ccc(C)o3)nc3ccccc23)nc1` stands -3.5%; under `O=C(Nc1cccnc1)c1cc2cc(Br)ccc2oc1=O`, -8.18%; under `C[C@H](CO)N1C[C@H](C)[C@@H](CN(C)C(=O)NC2CCCCC2)Oc2ccc(NC(=O)c3ccncc3)cc2C1=O`, -14.8%.
Regarding `O=C(Nc1cccc(F)c1)c1cc(-c2ccco2)nc2ccccc12`, the apparent inhibition (interference) is -4.88%.
For the molecule `COc1ccc(NC(=O)CN(C)C(=O)/C=C/c2cn(Cc3ccccc3)nc2-c2cccnc2)cc1`, the apparent inhibition (interference) is -11.7%.
Consider `Cc1ccn2c(=O)nc(SCC(=O)NCc3ccc4c(c3)OCO4)nc2c1`, for which the apparent inhibition (interference) was -8.16%.
`N#Cc1ccccc1CN1C(=O)S/C(=C/c2cccn2-c2cccc(C(=O)O)c2)C1=O`: the apparent inhibition (interference) was -14.7%.
Take `Cc1ccc(CCNC(=O)c2ccc3nc4ccccc4c(=O)n3c2)cc1`: the apparent inhibition (interference) is 0.61%.
With `Cc1ccc(SCC(=O)NC(=O)NCc2ccco2)c(C)c1`, the apparent inhibition (interference) was -4.05%.
As to `O=C(COC(=O)c1ccc(F)cc1F)Nc1ncccn1`, the apparent inhibition (interference) is -16.9%.
In the case of `CNS(=O)(=O)c1cccc(C(=O)OCC(=O)N2c3ccccc3NC(=O)C2(C)C)c1` it was -15.3%; in that of `COc1cccc2cc(-c3cc(=O)oc4cc(C)c(O)cc34)oc12`, -23.3%.
With `COC(=O)c1ccccc1NC(=O)C1(S(=O)(=O)c2ccc(Cl)cc2)CC1`, the apparent inhibition (interference) is -20.5%.
For `O=C(CCC(=O)N/N=C/c1ccc(Br)o1)N/N=C/c1ccc(Br)o1`, the apparent inhibition (interference) was -16.4%.
